What all share (assay): yeast three-hybrid, YBZ-1, SC-Leu-His + 0.5 mM 3-AT, 4 days
What all share (conditions): tags: N-Gal4 AD-HA kept; label: inside an RPR1-promoter hybrid RNA with tandem MS2 sites; ssRNA

One experiment deals with PUM1 PUF domain R4-CCM (Homo sapiens, UniProt Q14671 828-1176, N971C;H972C;Q975M). The gist of the method:
(§1)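 Each repeat of the Pumilio-1 PUF domain was randomized at its three base-contacting residues, and these libraries were co-expressed from a centromeric plasmid with matching RNA elements in strain YBZ-1. After four days on SC-Leu (input) or SC-Leu-His + 0.5 mM 3-AT (selection), the repeat regions were PCR-amplified and Illumina-sequenced. The interaction score compares variant frequency between input and selection as a log change, computed in log2 with a pseudocount of 1 for absent variants.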

The target in the next experiment is T1, PUM1 PUF domain R6-FRE (Homo sapiens, UniProt Q14671 828-1176, N1043F;Y1044R;Q1047E).
T1 sequence: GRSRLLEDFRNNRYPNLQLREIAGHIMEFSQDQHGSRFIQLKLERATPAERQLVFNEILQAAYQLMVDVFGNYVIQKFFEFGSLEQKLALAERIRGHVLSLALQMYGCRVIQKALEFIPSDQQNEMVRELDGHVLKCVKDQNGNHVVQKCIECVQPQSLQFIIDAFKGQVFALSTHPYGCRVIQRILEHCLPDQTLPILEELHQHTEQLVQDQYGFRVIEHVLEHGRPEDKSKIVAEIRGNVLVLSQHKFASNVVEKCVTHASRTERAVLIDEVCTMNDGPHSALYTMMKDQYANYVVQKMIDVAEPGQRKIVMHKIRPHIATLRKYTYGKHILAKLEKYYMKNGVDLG
The gist of the method: as §1

The next experiment concerns the target PUM1 PUF domain R2-KFG (Homo sapiens, UniProt Q14671 828-1176, N899K;Y900F;Q903G). A digest of the protocol: as §1
The target of another experiment is PUM1 PUF domain R4-WGF (Homo sapiens, UniProt Q14671 828-1176, N971W;H972G;Q975F). The gist of the method:
as §1

The target of a further experiment is PUM1 PUF domain R5-KYG (Homo sapiens, UniProt Q14671 828-1176, C1007K;R1008Y;Q1011G). The gist of the method:
as §1

The target in the next experiment is PUM1 PUF domain R1-KRD (Homo sapiens, UniProt Q14671 828-1176, S863K;Q867D). The gist of the method:
as §1

The target in the next experiment is PUM1 PUF domain R7-GSR (Homo sapiens, UniProt Q14671 828-1176, S1079G;N1080S;E1083R). A digest of the protocol: as §1
The next experiment concerns the target PUM1 PUF domain R4-WAT (Homo sapiens, UniProt Q14671 828-1176, N971W;H972A;Q975T). The gist of the method: as §1
A further experiment has as its target PUM1 PUF domain R4-SMR (Homo sapiens, UniProt Q14671 828-1176, N971S;H972M;Q975R). A digest of the protocol:
as §1

The target in another experiment is PUM1 PUF domain R1-CFK (Homo sapiens, UniProt Q14671 828-1176, S863C;R864F;Q867K). A digest of the protocol:
as §1

PUM1 PUF domain R5-KYG, sequence (Q14671 828-1176 C1007K/R1008Y/Q1011G): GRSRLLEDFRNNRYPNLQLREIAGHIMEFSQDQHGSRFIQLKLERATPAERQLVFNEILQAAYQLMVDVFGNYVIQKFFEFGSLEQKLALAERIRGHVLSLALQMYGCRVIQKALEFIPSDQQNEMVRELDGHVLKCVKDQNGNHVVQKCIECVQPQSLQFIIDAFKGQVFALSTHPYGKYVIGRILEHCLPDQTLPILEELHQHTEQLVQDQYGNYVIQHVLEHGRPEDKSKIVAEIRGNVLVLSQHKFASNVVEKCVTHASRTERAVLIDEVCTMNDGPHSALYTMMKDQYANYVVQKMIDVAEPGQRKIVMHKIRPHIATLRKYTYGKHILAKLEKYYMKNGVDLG

Take “GGCUAGAACUAGUGGAUCCCCCGGCGCCCGGCGGCUCGAGCCCGGGUAAGUGUAUAUAGUCUGCAUGCCGCCGGGCGCCAUGCCUGCAGGUCGACUCUAGAAAACAUG”: the binding signal in the experiment with PUM1 PUF domain R4-CCM is 2.39 log2 enrichment (interaction score). For the sequence “GGCUAGAACUAGUGGAUCCCCCGGCGCCCGGCGGCUCGAGCCCGGGUAAGUGUAAAUAGUCUGCAUGCCGCCGGGCGCCAUGCCUGCAGGUCGACUCUAGAAAACAUG”, the binding signal with PUM1 PUF domain R6-FRE was 3.3 log2 enrichment (interaction score); in the experiment with PUM1 PUF domain R4-CCM it was 1.07 log2 enrichment (interaction score); with PUM1 PUF domain R2-KFG, 7.86 log2 enrichment (interaction score); with PUM1 PUF domain R4-WGF, 4.73 log2 enrichment (interaction score); with PUM1 PUF domain R5-KYG, 3.77 log2 enrichment (interaction score).

Consider “GGCUAGAACUAGUGGAUCCCCCGGCGCCCGGCGGCUCGAGCCCGGGUAAGUGUAAAUCGUCUGCAUGCCGCCGGGCGCCAUGCCUGCAGGUCGACUCUAGAAAACAUG”, for which the binding signal in the experiment with PUM1 PUF domain R1-KRD is 3.37 log2 enrichment (interaction score).

For the sequence “GGCUAGAACUAGUGGAUCCCCCGGCGCCCGGCGGCUCGAGCCCGGGUAAGUUUAAAUAGUCUGCAUGCCGCCGGGCGCCAUGCCUGCAGGUCGACUCUAGAAAACAUG”, in the experiment with PUM1 PUF domain R7-GSR, the binding signal was 4.22 log2 enrichment (interaction score). As for “GGCUAGAACUAGUGGAUCCCCCGGCGCCCGGCGGCUCGAGCCCGGGUAAGUGUCAAUAGUCUGCAUGCCGCCGGGCGCCAUGCCUGCAGGUCGACUCUAGAAAACAUG”, the binding signal in the experiment with PUM1 PUF domain R5-KYG is 5.55 log2 enrichment (interaction score). On to “GGCUAGAACUAGUGGAUCCCCCGGCGCCCGGCGGCUCGAGCCCGGGUAAGUGUACAUAGUCUGCAUGCCGCCGGGCGCCAUGCCUGCAGGUCGACUCUAGAAAACAUG”, for which the binding signal with PUM1 PUF domain R4-WAT is 2.53 log2 enrichment (interaction score); with PUM1 PUF domain R4-SMR, 2.97 log2 enrichment (interaction score). As to “GGCUAGAACUAGUGGAUCCCCCGGCGCCCGGCGGCUCGAGCCCGGGUAAGUGUAAAUUGUCUGCAUGCCGCCGGGCGCCAUGCCUGCAGGUCGACUCUAGAAAACAUG”, the binding signal in the experiment with PUM1 PUF domain R1-CFK is 3.31 log2 enrichment (interaction score). For the sequence “GGCUAGAACUAGUGGAUCCCCCGGCGCCCGGCGGCUCGAGCCCGGGUAAGUGUGAAUAGUCUGCAUGCCGCCGGGCGCCAUGCCUGCAGGUCGACUCUAGAAAACAUG”, the binding signal in the experiment with PUM1 PUF domain R5-KYG is 2.74 log2 enrichment (interaction score).
